Several values for one entry are separate records, joined by “and”; a condition that tells them apart may be missing. Identical values can stand only once. Where a structure was tested more than once in an assay, its records may differ in their call. Activity calls are given as the source filed them. How the source made its calls: active means hit-call score of the fitted dose curve at least 0.9, where 1 is the maximum; inactive means score below 0.9.
How the values were obtained:
Conditions in all cases: primary human B cells with PBMC
[1] = BSK_BT_PBMCCytotoxicity: PBMC Cytotoxicity Assessment in the BioMAP Diversity Plus: BT Assay (AID 2284225);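 further: PBMC viability measured by Alamar Blue dye reduction fluorescence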
How it was run: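 75,000 cells/well; cpd 1 h → SEB + TSST-1 (20 ng/mL final each) → 90 h → Alamar Blue 6 h → fluor. 546/580 nm. DMSO = neg. control/baseline.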

[2] = read-out: Secreted IgG (sIgG), gene 3500; test: BSK_BT_sIgG: BioMAP Diversity Plus: BT Assay for Secreted IgG (sIgG) Biomarker Activity (AID 2284226)
How it was run: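 Secreted IgG from a human primary B cell–PBMC co-culture was measured by ELISA 24 hours after dosing, with DMSO defining baseline activity.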

[3] = BSK_BT_Bcell_Proliferation: Viability Assessment in the BioMAP Diversity Plus: BT Assay for B cell Proliferation (AID 2284227)
How it was run: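 Human B cells co-cultured with PBMC were dosed with test chemicals and relative cell number was quantified by SRB staining at 72 h. Cells were fixed in 10% TCA, stained with 0.1% SRB and read at 560 nm. Activity was fitted in the positive direction against DMSO.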

[4] = read-out: Interleukin 6 (IL6), IL6 (gene 3569); test: BSK_BT_xIL6: BioMAP Diversity Plus: BT Assay for Interleukin 6 (IL6) Biomarker Activity (AID 2284228)
How it was run: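 Secreted IL-6 in the primary human B cell plus PBMC system, measured by Luminex at 24 h post-chemical, DMSO as baseline. Alamar Blue viability: 75,000 cells/well, chemical 1 h before SEB/TSST-1 (20 ng/mL each), 90 h, then 6 h dye.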

[5] = read-out: Interleukin 17A (IL17A), IL17A (gene 3605); test: BSK_BT_xIL17A: BioMAP Diversity Plus: BT Assay for Interleukin 17A (IL17A) Biomarker Activity (AID 2284229)
How it was run: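 Luminex xMAP quantification of secreted IL-17A after 24 h chemical exposure of a primary human B cell/PBMC co-culture. Signal increases fitted relative to DMSO negative control.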

SMILES | outcome [1] | outcome [2] | outcome [3] | outcome [4] | outcome [5] | AC50 [1] | AC50 [3] | AC50 [2] | AC50 [4] | AC50 [5]
CCCCCCC(C)OC(=O)CCCCC(=O)OC(C)CCCCCC (configuration not stated) | inactive | inactive | inactive | inactive | inactive | – | – | – | – | –
CCO[Si](CCC(F)(F)C(F)(F)C(F)(F)C(F)(F)C(F)(F)C(F)(F)F)(OCC)OCC | inactive | inactive | inactive | inactive | inactive | – | – | – | – | –
C=CC(=O)OCC(F)(F)C(F)(F)C(F)(F)C(F)(F)C(F)(F)C(F)(F)C(F)(F)F | inactive | inactive | inactive | inactive | inactive | 14 µM (active) | – | – | – | –
O=C(O)C(F)(F)C(F)(F)C(F)(F)C(F)(F)F | inactive | inactive | inactive | inactive | inactive | – | – | – | – | –
C=CC(F)(F)C(F)(F)C(F)(F)C(F)(F)C(F)(F)C(F)(F)C(F)(F)C(F)(F)F | inactive | inactive | inactive | inactive | inactive | – | – | – | – | –
O=C(O)C(F)(F)C(F)(F)C(F)(F)C(F)(F)C(F)(F)C(F)(F)C(F)(F)C(F)(F)Cl | – | inactive | – | inactive | inactive | 20.5 µM (active) and 22.2 µM (active) | 8.64 µM (active) and 37.3 µM (active) | – | – | –
FC(F)(F)C(F)(F)C(F)(F)N(C(F)(F)C(F)(F)C(F)(F)F)C(F)(F)C(F)(F)C(F)(F)F | inactive | inactive | inactive | inactive | inactive | – | – | – | – | –
Oc1ccc(Nc2ccccc2)cc1 | – | – | – | – | – | 16.7 µM (active) | 22.5 µM (active) | 13.4 µM (active) | 20 µM (active) | 14.3 µM (active)
CCCCCCCCCCCCCCCC[N+](C)(C)Cc1ccccc1 | – | – | – | – | – | 5.2 µM (active) | 2.44 µM (active) | 0.274 µM (active) | 9.92 µM (active) | 2.84 µM (active)
NC(=O)C(F)(F)C(F)(F)C(F)(F)C(F)(F)F | inactive | inactive | inactive | inactive | inactive | – | – | – | – | –
Nc1ccc([N+](=O)[O-])cc1O | inactive | inactive | inactive | inactive | inactive | – | – | – | – | –
OCC(F)(F)C(F)(F)C(F)(F)F | inactive | inactive | inactive | inactive | inactive | – | – | – | – | –
FC(F)(F)C(F)(F)CNCC(F)(F)C(F)(F)F | inactive | inactive | inactive | inactive | inactive | – | – | – | – | –
COC(=O)CCC(F)(F)C(F)(F)C(F)(F)C(F)(F)F | inactive | inactive | inactive | inactive | inactive | – | – | – | – | –
CCCCCCCOC(=O)c1ccccc1C(=O)OCCCCCCC | inactive | – | inactive | inactive | inactive | – | – | 13.3 µM (active) | – | –
CCc1c(Br)c(Br)c(Br)c(Br)c1Br | inactive | inactive | inactive | inactive | inactive | – | – | – | – | –
CCc1ccc(C(c2ccc(CC)cc2)C(Cl)Cl)cc1 | – | – | – | – | – | 31.1 µM (active) | 31.7 µM (active) | 14.7 µM (active) | 27.8 µM (active) | 28.8 µM (active)
FC(F)(F)C(F)(F)C(F)(F)C(F)(F)C(F)(F)C(F)(F)CC1CO1 (configuration not stated) | inactive | inactive | inactive | inactive | inactive | – | – | – | – | –
O=C(O)C(F)(OC(F)(F)C(F)(OC(F)(F)C(F)(F)C(F)(F)F)C(F)(F)F)C(F)(F)F (configuration not stated) | inactive | inactive | inactive | inactive | inactive | – | – | – | – | –
O=P(O)(O)OCCC(F)(F)C(F)(F)C(F)(F)C(F)(F)C(F)(F)C(F)(F)F | inactive | inactive | inactive | – | inactive | – | – | – | 21.9 µM (active) and 19.9 µM (active) | 20.2 µM (active)

SMILES | outcome [1] | outcome [2] | outcome [3] | outcome [4] | outcome [5] | AC50 [1] | AC50 [3] | AC50 [2] | AC50 [4] | AC50 [5]
FC(F)(F)C(F)(F)C(F)(F)C(F)(F)C(F)(F)C(F)(F)C(F)(F)I | inactive | inactive | inactive | inactive | inactive | – | – | – | – | –
O=C(O)C(F)(F)C(F)(F)C(F)F | inactive | inactive | inactive | inactive | inactive | – | – | – | – | –
O=C(O)C(F)(F)C(F)(F)C(F)(F)C(F)(F)C(F)(F)C(F)(F)C(F)(F)C(F)(F)C(F)(F)C(F)(F)C(F)(F)C(F)(F)C(F)(F)F | inactive | inactive | inactive | inactive | inactive | – | – | – | – | –
C=CC/C=C/C/C=C/C/C=C/C | inactive | inactive | inactive | inactive | inactive | – | – | – | – | –
OCC(F)(F)C(F)(F)C(F)(F)C(F)F | inactive | inactive | inactive | inactive | inactive | – | – | – | – | –
CCCCCCCCC(F)(F)C(F)(F)C(F)(F)C(F)(F)C(F)(F)C(F)(F)F | inactive | inactive | inactive | inactive | inactive | – | – | – | – | –
CCCCNc1ccccc1 | inactive | inactive | inactive | inactive | inactive | – | – | – | – | –
FC(F)(F)C(F)(F)C(F)(F)C(F)(F)C(F)(F)CCI | inactive | inactive | inactive | inactive | inactive | – | – | – | – | –
O=C(O)C=C(C(F)(F)F)C(F)(F)F | inactive | – | – | inactive | inactive | – | 30 µM (active) | 46 µM (active) and 43.1 µM (active) | – | –
CCN(CC)c1ccc2c(C)cc(=O)oc2c1 | inactive | – | inactive | – | inactive | – | – | 28.3 µM (active) | 10.9 µM (active) | –
OCCCC(F)(F)C(F)(F)C(F)(F)C(F)(F)C(F)(F)C(F)(F)C(F)(F)F | – | – | – | – | – | 20.4 µM (active) and 20.1 µM (active) | 23.6 µM (active) and 20.6 µM (active) | 18.3 µM (active) and 48.6 µM (active) | 21 µM (active) and 25.9 µM (active) | 18.8 µM (active) and 36.4 µM (active)
CO[Si](OC)(c1ccccc1)c1ccccc1 | inactive | inactive | inactive | inactive | inactive | – | – | – | – | –
CCCCOCCOCCOC(=O)CCCCC(=O)OCCOCCOCCCC | inactive | inactive | inactive | inactive | inactive | – | – | – | – | –
FC1CC(F)(F)C(F)(F)C1(F)F (configuration not stated) | inactive | inactive | inactive | inactive | inactive | – | – | – | – | –
C=C(C)C(=O)OCCC(F)(F)C(F)(F)C(F)(F)C(F)(F)C(F)(C(F)(F)F)C(F)(F)F | inactive | inactive | inactive | inactive | inactive | – | – | – | – | –
OCCCC(F)(F)C(F)(F)C(F)(F)F | inactive | inactive | inactive | inactive | inactive | – | – | – | – | –
FC(F)(F)C(F)(F)C(F)(F)CI | inactive | inactive | inactive | inactive | inactive | – | – | – | – | –
O[Si](c1ccccc1)(c1ccccc1)c1ccccc1 | inactive | – | – | inactive | – | – | 27.3 µM (active) | 14.1 µM (active) | – | 28.9 µM (active)
C=CC(F)(F)C(F)(F)C(F)(F)C(F)(F)C(F)(F)C(F)(F)C(F)(F)C(F)(F)C=C | inactive | inactive | inactive | inactive | inactive | – | – | – | – | –
